Results as given in the supplement of paper PMC13380429.

Legend:
[1] = test system: Vero E6 infected with SARS-CoV-2; test: morphology score (similarity to uninfected cells); higher = more like uninfected cells; details: 24 h
[2] = test system: Vero E6 infected with SARS-CoV-2; test: SARS-CoV-2 infection rate relative to infected DMSO; higher = more infection, active = 60 or less; details: 24 h

| Compound | morphology score [1] | SARS-CoV-2 infection rate [2] |
| --- | --- | --- |
| CC[N+](C)(CC)CCOC(=O)C1c2ccccc2Oc2ccccc21 [methantheline] (10 µM) | 0.0949 | 106% (inactive) |
| COC(=O)C1=C(C)NC(C)=C(C(=O)OCC(C)C)C1c1ccccc1[N+](=O)[O-] (configuration not stated) [nisoldipine] (0.833333 µM) | -0.0369 | 112% (inactive) |
| NCCCCN [putrescine] (10 µM) | 0.0364 | 94% (inactive) |
| Nc1cccc(CNC(=O)c2ccc(Oc3ccc(OCc4cccc(F)c4)cc3)nc2)c1 (10 µM) | -0.419 | 119% (inactive) |
| NCCc1cc[nH]n1 [betazole] (10 µM) | -0.0835 | 105% (inactive) |
| COc1cc2c(NC3CCN(CC4CCCCC4)CC3)nc(N3CCCN(C(C)C)CC3)nc2cc1OCCCN1CCCCC1 (0.833333 µM) | 0.165 | 92% (inactive) |
| Cc1cc2cc3c(C)cc(=O)oc3c(C)c2o1 [trioxsalen] (10 µM) | 0.133 | 94% (inactive) |
| C[N+]1(C)CCC(=C(c2ccccc2)c2ccccc2)CC1 [diphemanil] (10 µM) | -0.00596 | 95.5% (inactive) |
| C[C@H](Nc1cc(-c2cnn(C)c2)cc(Nc2cnccn2)n1)c1ccc(F)cc1 (0.833333 µM) | -0.112 | 114% (inactive) |
| CCN(CC)C(=O)/C(C#N)=C/c1cc(O)c(O)c([N+](=O)[O-])c1 [entacapone] (10 µM) | 0.149 | 102% (inactive) |
| O=C(Nc1cc(C(F)(F)F)cc(C(F)(F)F)c1)c1cnc(Cl)nc1C(F)(F)F (10 µM) | -0.17 | 111% (inactive) |
| CN[C@@H]1[C@@H](O)[C@@H](O[C@@H]2[C@@H](O)[C@H](O[C@H]3O[C@H](CN)[C@@H](O)[C@H](O)[C@H]3O)[C@@H](N)C[C@H]2NC(=O)[C@@H](O)CN)OC[C@]1(C)O [isepamicin] (10 µM) | 0.0671 | 109% (inactive) |
| CCCCn1c(-c2ccccc2)nc(-c2ccccc2)c1CN(Cc1ccc2c(c1)OCO2)Cc1ccc2c(c1)OCO2 (10 µM) | 0.139 | 99.5% (inactive) |
| O=C(NCC1CCCCN1)c1cc(OCC(F)(F)F)ccc1OCC(F)(F)F (configuration not stated) [flecainide] (10 µM) | 0.193 | 87.5% (inactive) |
| COC(=O)Nc1nc2cc(C(=O)c3ccccc3)ccc2[nH]1 [mebendazole] (0.833333 µM) | -0.163 | 102% (inactive) |
| CN(C(=O)CN1C(=O)COc2cc(Cl)c(Cl)cc21)[C@@H](CN1CCCC1)c1ccc(-c2cccc(C(N)=O)c2)cc1 (0.833333 µM) | 0.0807 | 104% (inactive) |
| Cc1sc(C)c2c1CCC=C2c1c[nH]cn1 (10 µM) | 0.165 | 94% (inactive) |
| CO/N=C(\C(=O)N[C@@H]1C(=O)N2C(C(=O)O)=CCS[C@H]12)c1csc(N)n1 [ceftizoxim] (10 µM) | -0.0509 | 102% (inactive) |
| COc1ccc(CCNCC(O)COc2cccc(C)c2)cc1OC (configuration not stated) [bevantolol] (10 µM) | -0.027 | 110% (inactive) |
| c1ccc2c(c1)CCCC2C1=NCCN1 (configuration not stated) [tetrahydrozoline] (0.833333 µM) | 0.00054 | 103% (inactive) |
| CN/C(=N\CCSCc1nc[nH]c1C)NC#N [cimetidine] (10 µM) | 0.151 | 97.5% (inactive) |

| Compound | morphology score [1] | SARS-CoV-2 infection rate [2] |
| --- | --- | --- |
| COc1ccc(-c2cc(=S)ss2)cc1 [anethole-trithione] (10 µM) | 0.0605 | 104% (inactive) |
| Cn1cc(C2=C(c3ccc(Cl)cc3Cl)C(=O)NC2=O)c2ccccc21 (10 µM) | 0.00458 | 102% (inactive) |
| c1ccc2c(CC3=NCCN3)cccc2c1 [naphazoline] (10 µM) | 0.146 | 99% (inactive) |
| CC/C(=C(/c1ccc(OCCN(C)C)cc1)c1cccc(O)c1)c1ccccc1 [droloxifene] (10 µM) | 0.73 | 24% (active) |
| CCNCc1cc(C(C)(C)C)c(O)c(C(C)(C)C)c1 (10 µM) | 0.195 | 99% (inactive) |
| CC(C)[C@](O)(c1ccc2cc(OC(F)F)c(OC(F)F)cc2c1)c1c[nH]nn1 (10 µM) | 0.165 | 102% (inactive) |
| CC(ONC(=O)c1cc(C(F)(F)F)cc(C(F)(F)F)c1)C(=O)Nc1ccc(Cl)cc1 (configuration not stated) (10 µM) | 0.227 | 89.5% (inactive) |
| O=C(O)C[C@H](O)C[C@H](O)/C=C/c1c(C2CC2)nc2ccccc2c1-c1ccc(F)cc1 [pitavastatin] (10 µM) | -0.127 | 115% (inactive) |
| CCCCCCCCC(=O)N[C@H](CN1CCCC1)[C@H](O)c1ccc2c(c1)OCCO2 (10 µM) | 0.393 | 71.5% (inactive) |
| O=C1O[C@H]([C@@H](O)CO)C(O)=C1O (10 µM) | 0.1 | 111% (inactive) |
| OCCCNc1cc(-c2ccnc(Nc3cccc(Cl)c3)n2)ccn1 (10 µM) | -0.158 | 98% (inactive) |
| OB1OCc2cc(F)ccc21 [tavaborole] (10 µM) | 0.00492 | 108% (inactive) |
| Cc1ccc2c(=O)c3ccccc3n(CCCN)c2c1C (10 µM) | -0.144 | 110% (inactive) |
| CCC(=O)[C@@]1(C)[C@H](C)C[C@H]2[C@@H]3CCC4=CC(=O)C=C[C@]4(C)[C@H]3[C@@H](O)C[C@@]21C [rimexolone] (10 µM) | 0.134 | 98.5% (inactive) |
| CN/C(=N\c1ccc(C2=NNC(=O)CC2C)cc1)NC#N (configuration not stated) [siguazodan] (10 µM) | 0.0721 | 109% (inactive) |
| CCN1CCN(c2cc(-c3ccc(F)cc3)c3c(n2)CCCCCC3)CC1 [blonanserin] (10 µM) | 0.248 | 107% (inactive) |
| OCCN1CCN(CCCN2c3ccccc3Sc3ccc(Cl)cc32)CC1 [perphenazine] (0.833333 µM) | -0.0186 | 109% (inactive) |
| C[C@@H]1COC(Nc2ccc3ncnc(Nc4ccc(OCc5nccs5)c(Cl)c4)c3c2)=N1 (10 µM) | -0.156 | 97% (inactive) |
| CCOC(=O)C1=C[C@@H](OC(CC)CC)[C@H](NC(C)=O)[C@@H](N)C1 [oseltamivir-phosphate] (10 µM) | 0.239 | 85.5% (inactive) |
| CC[C@@H](C(=O)[C@@H](C)[C@@H](O)[C@H](C)[C@@H]1O[C@@H]([C@@H](CC)C(=O)O)CC[C@@H]1C)[C@H]1O[C@]2(C=C[C@@H](O)[C@]3(CC[C@@](C)([C@H]4CC[C@](O)(CC)[C@H](C)O4)O3)O2)[C@H](C)C[C@@H]1C [Salinomycin (Procoxacin)] (10 µM) | -0.00386 | 108% (inactive) |
| C=C1C(=O)O[C@@H]2[C@H]3O[C@]3(C)CC/C=C(\C)CC[C@@H]12 [parthenolide-(alternate-stereo)] (0.833333 µM) | 0.111 | 106% (inactive) |

| Compound | morphology score [1] | SARS-CoV-2 infection rate [2] |
| --- | --- | --- |
| CO[C@H]1/C=C/O[C@@]2(C)Oc3c(C)c(O)c4c(O)c(c(/C=N/N5CCN(C6CCCC6)CC5)c(O)c4c3C2=O)NC(=O)/C(C)=C\C=C\[C@H](C)[C@H](O)[C@@H](C)[C@@H](O)[C@@H](C)[C@H](OC(C)=O)[C@@H]1C [rifapentine] (10 µM) | 0.192 | 107% (inactive) |
| Cc1cccc(C)c1NC(=O)CN1CCCC1=O [nefiracetam] (10 µM) | 0.0495 | 113% (inactive) |
| NC(=O)c1ncn([C@@H]2O[C@H](CO)[C@@H](O)[C@H]2O)n1 [ribavirin] (10 µM) | 0.0157 | 97.5% (inactive) |
| c1cn2cc(-c3ccc4cn[nH]c4c3)nc(Nc3ccc(N4CCOCC4)cc3)c2n1 (10 µM) | 0.194 | 104% (inactive) |
| CCCC(=O)O[C@]1(C(=O)CCl)[C@@H](C)C[C@H]2[C@@H]3CCC4=CC(=O)C=C[C@]4(C)[C@@]3(F)C(=O)C[C@@]21C [clobetasone-butyrate] (10 µM) | 0.344 | 96% (inactive) |
| O=C1c2ccccc2-n2c1nc1ccccc1c2=O [tryptanthrin] (10 µM) | 0.145 | 96% (inactive) |
| O=C(NCc1ccc2c(c1)OCO2)c1c(Cl)cccc1Cl [alda-1] (10 µM) | 0.107 | 104% (inactive) |
| CN1c2ccccc2C(=O)N2CCc3c([nH]c4ccccc34)C21 (stereo in doubt) [evodiamine] (10 µM) | -0.093 | 100% (inactive) |
| CC(=O)N1CCN(C)CC1 [1-acetyl-4-methylpiperazine] (10 µM) | -0.0421 | 102% (inactive) |
| CCN(CC)C(=S)S [ditiocarb-sodium-trihydrate] (10 µM) | 0.761 | 11% (active) |
| COCC[n+]1c2c(n(Cc3cnccn3)c1C)C(=O)c1ccccc1C2=O (0.833333 µM) | 0.0783 | 108% (inactive) |
| COc1ccc(-c2nc(C(=O)N3CCN(C)CC3)sc2-c2ccc(OC)cc2)cc1 (10 µM) | 0.211 | 93.5% (inactive) |
| CN[C@@H](C)C(=O)N[C@H](C(=O)N1CCC[C@H]1C(=O)Nc1sc(-c2ncco2)nc1-c1ccccc1)C1CCCCC1 (10 µM) | 0.185 | 102% (inactive) |
| NC(=O)CN1CCCC1=O [piracetam] (10 µM) | -0.0282 | 96.5% (inactive) |
| C[C@@H]1CN(Cc2ncccn2)C[C@H]1c1nc2c(cnn2C2CCOCC2)c(=O)[nH]1 (10 µM) | 0.11 | 108% (inactive) |
| Cc1cnc(NC(=O)Nc2cc(Br)c(C)cc2OC[C@@H]2CNCCO2)cn1 (0.833333 µM) | 0.0474 | 111% (inactive) |
| CCN(CC)S(=O)(=O)c1ccc(C(=O)O)cc1 [etebenecid] (10 µM) | 0.125 | 105% (inactive) |
| CC(C)[C@H]1[C@@H]2CC[C@@H](C2)[C@@H]1N (10 µM) | 0.109 | 82% (inactive) |
| CN1C(=O)C(N2CCCCC2)S/C1=C\C(=O)O (configuration not stated) [ozolinone] (10 µM) | 0.00951 | 108% (inactive) |
